From PubChem BioAssay
Activity calls are given as the source filed them. Unless noted, how the calls were made is not given here.

Experiments:
[1] = A549 cell viability effects, profiling panel, calcein-AM fluorescence, 48 h, basal (AID 1162); conditions: higher = more signal; further: test concentration not given here
[2] = adipocyte viability effects, profiling panel, cell-based, 3T3-L1 adipocytes, calcein-AM fluorescence, 48 h, basal (AID 1163); conditions: 3T3-L1 adipocytes viability, higher = more signal; further: test concentration not given here
[3] = HepG2 cell viability effects, profiling panel, calcein-AM fluorescence, 48 h, basal (AID 1164); conditions: higher = more signal; further: test concentration not given here
[4] = MM1S cell viability effects, profiling panel, calcein-AM fluorescence, 48 h, basal (AID 1165); conditions: higher = more signal;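 further: viability of MM1S multiple myeloma cells under basal unstimulated conditions; test concentration not given here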
[5] = basal RPMI8226 viability, no added stimulus, profiling panel, cell-based, calcein-AM fluorescence, 48 h, PK04 Diversity Set (AID 1166); conditions: RPMI8226 myeloma viability, higher = more signal;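 further: cells grown under basal conditions without added stimulus; test concentration not given here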
[6] = basal HepG2 mitochondrial membrane potential changes, profiling panel, cell-based, JC-1 fluorescence, 24 h, 100 nL compound (AID 1167); conditions: higher = more signal; further: test concentration not given here
[7] = basal 3T3-L1 adipocyte mitochondrial potential changes, profiling panel, cell-based, JC-1 fluorescence, 3T3-L1 adipocytes, 24 h, 100 nL compound (AID 1168); conditions: JC-1 mitochondrial fluorescence, higher = more signal, called active from +8 up or from −8 down; further: test concentration not given here
[8] = basal RPMI8226 mitochondrial membrane potential changes, profiling panel, cell-based, JC-1 fluorescence, 24 h, 100 nL compound (AID 1169); conditions: RPMI8226 myeloma, JC-1 mitochondrial potential fluorescence, higher = more signal; further: test concentration not given here
[9] = basal MM1S mitochondrial membrane potential changes, profiling panel, cell-based, JC-1 fluorescence, 24 h, 100 nL compound (AID 1170); conditions: higher = more signal; further: test concentration not given here
[10] = A549 lung cancer cell viability effects, profiling panel, resazurin fluorescence, 24 h, PK04 Diversity Set (AID 1171); conditions: higher = more signal, called active from +8 up or from −8 down; further: test concentration not given here
[11] = HepG2 liver cancer cell viability effects, profiling panel, resazurin fluorescence, 24 h, PK04 Diversity Set (AID 1172); conditions: higher = more signal; further: test concentration not given here
[12] = basal S. cerevisiae growth modulation, no modifier, primary screen, OD600, strain BY4716, 24 h, basal condition (AID 1173); conditions: OD600, 24 h, higher = more signal, called active from +8 up or from −8 down
[13] = MM1S myeloma cell viability, profiling panel, resazurin fluorescence, basal, 24 h, PK04 Diversity Set (AID 1174); conditions: higher = more signal, called active from +8 up or from −8 down;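 further: MM1S multiple myeloma cell line; test concentration not given here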
[14] = target: Dihydroorotate dehydrogenase (quinone), mitochondrial (Plasmodium falciparum (isolate 3D7)) (UniProt Q08210); assay: PfDHODH enzyme inhibitors, primary screen, biochemical, C-terminal His tag, absorbance 600 nm (AID 1175); conditions: DCIP absorbance 600 nm, higher = more signal, called active from +8 up or from −8 down;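 further: recombinant parasite enzyme with a five histidine tag at its C terminus; test concentration not given here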
[15] = P. aeruginosa biofilm formation inhibitors, primary screen, strain PAO1, LB-PBS medium, absorbance 600 nm (AID 1176); further: test concentration not given here; conditions: P. aeruginosa PAO1 growth/biofilm, A600, 12 h; higher = more signal
[16] = S. cerevisiae RM11-1a growth modifiers, primary screen, strain RM11-1a, OD600, basal, 24 h (AID 1177); conditions: OD600, 24 h, higher = more signal, called active from +8 up or from −8 down;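 further: cultures grown under basal conditions with no added stressor; test concentration not given here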
[17] = E. coli acrAB mutant growth effects, primary screen, E. coli filamentation inducers, strain DRC39, OD650, 24 h (AID 1178); conditions: higher = more signal, called active from +8 up or from −8 down;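 further: growth measured as culture turbidity by optical density at 650 nm; test concentration not given here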
[18] = E. coli acrAB mutant growth effects, primary screen, E. coli filamentation inducers, strain DRC39, OD650, 48 h (AID 1179);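 further: screen aims at cell division blockers that make cells filament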; conditions: E. coli DRC39 delta-acrAB growth, higher = more signal, called active from +8 up or from −8 down
[19] = RPMI8226 myeloma cell viability, profiling panel, resazurin fluorescence, basal, 24 h, PK04 Diversity Set (AID 1180); conditions: higher = more signal;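 further: RPMI8826 multiple myeloma cell line at 5000 cells per well; test concentration not given here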
[20] = target: E3 ubiquitin-protein ligase XIAP (Homo sapiens) (UniProt P98170); assay: XIAP binders, primary screen, biophysical, small-molecule microarray, fluorescence 635 nm (AID 1181); conditions: small-molecule microarray binding, higher = more signal;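 further: score merges 667 nm emission and signal to noise over triplicate slides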
Chain of E3 ubiquitin-protein ligase XIAP (Homo sapiens) (P98170 whole entry, looked up): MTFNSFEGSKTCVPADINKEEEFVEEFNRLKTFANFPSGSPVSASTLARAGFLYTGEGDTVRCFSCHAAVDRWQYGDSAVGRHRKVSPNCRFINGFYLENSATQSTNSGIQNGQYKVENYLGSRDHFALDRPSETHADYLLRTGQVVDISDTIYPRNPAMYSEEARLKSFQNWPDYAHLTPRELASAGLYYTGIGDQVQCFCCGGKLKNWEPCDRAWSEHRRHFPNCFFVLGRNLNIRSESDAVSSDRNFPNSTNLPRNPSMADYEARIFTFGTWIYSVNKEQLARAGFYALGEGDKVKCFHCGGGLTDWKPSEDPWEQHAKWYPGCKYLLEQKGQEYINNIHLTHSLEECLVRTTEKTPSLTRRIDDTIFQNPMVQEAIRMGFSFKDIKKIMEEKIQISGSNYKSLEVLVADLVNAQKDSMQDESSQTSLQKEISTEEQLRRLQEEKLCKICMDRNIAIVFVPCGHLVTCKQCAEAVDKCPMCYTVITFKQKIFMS

Chain of Dihydroorotate dehydrogenase (quinone), mitochondrial (Plasmodium falciparum (isolate 3D7)) (Q08210 whole entry, looked up): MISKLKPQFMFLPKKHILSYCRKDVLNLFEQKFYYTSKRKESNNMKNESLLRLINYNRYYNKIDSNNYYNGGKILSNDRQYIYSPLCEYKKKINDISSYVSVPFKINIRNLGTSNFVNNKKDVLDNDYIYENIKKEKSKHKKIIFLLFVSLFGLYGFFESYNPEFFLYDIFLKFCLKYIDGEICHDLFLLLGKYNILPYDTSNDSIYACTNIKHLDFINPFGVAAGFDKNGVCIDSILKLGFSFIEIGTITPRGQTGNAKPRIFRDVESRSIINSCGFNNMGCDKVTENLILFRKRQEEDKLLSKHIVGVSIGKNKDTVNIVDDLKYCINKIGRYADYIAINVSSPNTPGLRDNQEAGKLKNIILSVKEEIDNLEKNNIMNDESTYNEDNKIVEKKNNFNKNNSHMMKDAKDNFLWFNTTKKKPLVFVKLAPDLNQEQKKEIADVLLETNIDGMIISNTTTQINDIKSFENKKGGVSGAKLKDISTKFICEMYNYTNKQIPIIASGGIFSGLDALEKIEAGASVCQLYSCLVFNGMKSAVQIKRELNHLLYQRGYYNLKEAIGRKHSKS

Row | SMILES | z-score [1] | z-score [2] | z-score [3] | z-score [4] | z-score [5] | z-score [6] | z-score [7] | z-score [8] | z-score [9] | z-score [10] | z-score [11] | z-score [12] | z-score [13] | composite z-score [14] | z-score [15] | z-score [16] | z-score [17] | z-score [18] | z-score [19] | composite z-score [20]
1 | O=C1[C@H]2[C@H]3[C@H](O)[C@H](O)CC(=NOC[C@@H](O)COCc4ccco4)[C@@H]3CC[C@H]2C(=O)N1C[C@@H]1CCCO1 | 0.863 | -1.2 | -0.128 | 0.524 | -0.295 | 0.607 | 1.25 (inactive) | -0.32 | -0.796 | 0.0753 (inactive) | 0.188 | 0.408 (inactive) | 0.59 (inactive) | 0.121 (inactive) | -0.662 (inactive) | 1.1 (inactive) | 0.93 (inactive) | 1.14 (inactive) | -0.256 | 0.137
2 | CO[C@@H]1COC(=O)[C@@H](C)NC(=O)CC=C[C@@H](C)[C@H](NS(=O)(=O)c2ccc(C)cc2)COC(=O)[C@H](C)NC(=O)CC=C[C@H]1C | 0.458 | 0.177 | 0.196 | -0.0848 | -0.036 | -0.125 | -0.172 (inactive) | 0.51 | 0.468 | 1.33 (inactive) | 0.63 | -0.673 (inactive) | 0.416 (inactive) | 0.0059 (inactive) | -0.212 (inactive) | -0.489 (inactive) | 1.39 (inactive) | 0.428 (inactive) | 1.08 | -0.202
3 | CCOC(=O)CCN1C(=O)[C@H]2[C@H]3[C@H](O)[C@H](O)CC(=NOCc4ccccc4)[C@H]3CC[C@H]2C1=O | 0.14 | -1.08 | -0.416 | 0.0807 | -0.273 | 0.239 | 0.392 (inactive) | -0.508 | -1.22 | -0.553 (inactive) | -0.436 | 0.556 (inactive) | -1.34 (inactive) | 0.461 (inactive) | 0.365 (inactive) | 0.632 (inactive) | 0.955 (inactive) | 1.08 (inactive) | -0.775 | 0.012
4 | O=C1C[C@@H](O)[C@@H](O)[C@@H]2[C@@H]3C(=O)N(C[C@@H]4CCCO4)C(=O)[C@@H]3CC[C@H]12 | -0.232 | -0.42 | 0.614 | 0.136 | 0.433 | 0.446 | 0.763 (inactive) | -0.131 | -0.586 | -0.747 (inactive) | -0.57 | -0.189 (inactive) | -0.0898 (inactive) | 0.602 (inactive) | -0.744 (inactive) | 0.739 (inactive) | 0.343 (inactive) | 0.17 (inactive) | -0.449 | -0.28
5 | CCOC(=O)[C@H](CC(C)C)NC(=O)CCC1CC(OC(=O)NCc2ccc3c(c2)OCO3)CC2(CCCC(COC(=O)NCC(c3ccccc3)c3ccccc3)O2)O1 (stereo not given in full) | -0.338 | -0.335 | -0.312 | -3.41 | 0.592 | -0.106 | 0.604 (inactive) | -0.828 | 0.0369 | 0.577 (inactive) | 0.842 | 0.724 (inactive) | 0.56 (inactive) | 0.125 (inactive) | -0.306 (inactive) | 0.786 (inactive) | 0.304 (inactive) | 0.321 (inactive) | 0.509 | -0.17
6 | CCc1cc2c(nc1CC)CCN(CCC(C)=NO[C@H](C)c1cn([C@H](CO)Cc3ccccc3)nn1)C2 | 0.449 | 1.22 | 0.405 | 0.341 | -0.905 | 0.551 | -1.37 (inactive) | -0.664 | 0.105 | -0.285 (inactive) | -0.605 | -0.0397 (inactive) | -0.376 (inactive) | 1.07 (inactive) | -0.503 (inactive) | -0.0857 (inactive) | -1.4 (inactive) | -1.17 (inactive) | -0.162 | 0.204
7 | CCN1C(=O)[C@H]2[C@H]3[C@H](O)[C@H](O)CC(=NOCC(C)C)[C@@H]3CC[C@H]2C1=O | -0.556 | -0.0239 | -0.308 | -0.181 | 0.922 | -0.501 | -0.769 (inactive) | 0.788 | 0.0483 | -0.0226 (inactive) | 0.424 | -0.18 (inactive) | -0.243 (inactive) | -0.423 (inactive) | 0.99 (inactive) | -0.589 (inactive) | -0.556 (inactive) | -1.86 (inactive) | 0.279 | -0.0696
8 | O=C1[C@H]2[C@H]3[C@H](O)[C@H](O)CC(=NOC[C@@H](O)COCc4ccco4)[C@H]3CC[C@H]2C(=O)N1c1ccc(F)cc1F | 1.1 | 1.06 | -0.0367 | 0.621 | -0.478 | 0.501 | -0.162 (inactive) | -0.117 | -1.68 | 0.224 (inactive) | 0.474 | -1.89 (inactive) | 0.988 (inactive) | -2.54 (inactive) | 1.18 (inactive) | -3.71 (inactive) | -0.311 (inactive) | -1.22 (inactive) | -0.374 | -0.446
9 | C[n+]1ccc(-c2ccc(CO)cc2)cc1 | -1.45 | -0.84 | -0.0981 | -0.31 | -0.196 | -1.04 | -0.872 (inactive) | -0.634 | 0.236 | -0.939 (inactive) | -0.557 | 0.11 (inactive) | -0.404 (inactive) | -10 (active) | -0.407 (inactive) | -0.142 (inactive) | 0.207 (inactive) | -0.0742 (inactive) | -0.674 | 0.433
